Results as given in PubChem BioAssay (Tox21).
Records with an inconclusive call do not appear. Calls of active or inactive are those of the source. Unless noted, calls come from the whole dose curve; as a rule, active = well fitted curve in the direction sought with a large enough effect in the repeat runs; inconclusive = weak or mixed curves; inactive = no such curve, though single readings can be large; an effect the other way counts as inactive or inconclusive.

Tests used:
[1] = qHTS assay to identify small molecule antagonists of the estrogen related receptor (ERR) signaling pathway from Tox21 library - cell viability counter screen (AID 1224834); note: nearly all actives have a fitted effect of over 30% in size; note: potency is the fitted concentration of half-maximal effect
Outline: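 ERR reporter cells were plated 6 h before compound addition, then exposed to test compounds in DMSO for 17.5 h at 37 C. Viability was read as CellTiter-Fluor fluorescence after a 30-minute incubation at 37 C.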

[2] = molecular target: Luciferin 4-monooxygenase (Photinus pyralis) (UniProt P08659); test: qHTS assay to identify small molecule inhibitors of firefly luciferase (AID 1224835); note: nearly all actives have a fitted effect of over 25% in size
Chain of Luciferin 4-monooxygenase (Photinus pyralis) (P08659 whole entry, looked up): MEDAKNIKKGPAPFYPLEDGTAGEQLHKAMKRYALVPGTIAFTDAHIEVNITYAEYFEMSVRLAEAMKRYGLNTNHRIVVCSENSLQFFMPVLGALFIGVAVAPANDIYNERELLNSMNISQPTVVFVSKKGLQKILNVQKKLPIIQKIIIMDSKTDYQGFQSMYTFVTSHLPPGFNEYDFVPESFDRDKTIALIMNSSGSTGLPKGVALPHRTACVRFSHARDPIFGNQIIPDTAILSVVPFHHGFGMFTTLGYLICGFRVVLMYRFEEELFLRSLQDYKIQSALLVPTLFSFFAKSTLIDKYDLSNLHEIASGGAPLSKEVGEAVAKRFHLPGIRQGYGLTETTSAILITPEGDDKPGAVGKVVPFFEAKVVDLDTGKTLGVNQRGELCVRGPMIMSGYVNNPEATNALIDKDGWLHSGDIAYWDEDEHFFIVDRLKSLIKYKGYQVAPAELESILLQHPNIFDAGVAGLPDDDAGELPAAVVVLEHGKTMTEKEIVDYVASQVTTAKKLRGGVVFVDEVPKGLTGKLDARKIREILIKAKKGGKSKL
Outline: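 Inhibition of purified Photinus luciferase is measured by luminescence. Substrate levels (D-luciferin, ATP) sit at their KM values. Each compound is tested in a concentration series.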

[3] = qHTS assay to identify small molecule agonists of the constitutive androstane receptor (CAR) signaling pathway - cell viability counter screen (AID 1224836); note: nearly all actives have a fitted effect of over 45% in size; note: potency is the fitted concentration of half-maximal effect
Outline: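 Cells were seeded and incubated 4 hrs. Compounds were added across 15 concentrations together with PK11195 at 0.75 uM final. Plates were incubated 23 hrs at 37 C. CellTiter-Fluor was added and fluorescence measured.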

[4] = qHTS assay to identify small molecule antagonists of the constitutive androstane receptor (CAR) signaling pathway - cell viability counter screen (AID 1224837); note: nearly all actives have a fitted effect of over 45% in size; note: potency is the fitted concentration of half-maximal effect
Outline: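 HepG2 cells stably expressing hCAR and a CYP2B6-2.2kb reporter were plated and pre-incubated 4 hr at 37 C/5% CO2, then given compounds at 15 concentrations plus 50 nM CITCO (final). After 23 hr, viability was read by CellTiter-Fluor fluorescence.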

[5] = qHTS assay to identify small molecule antagonists of the estrogen related receptor signaling pathway with the pleiotropic PPARgamma coactivator (PGC) from Tox21 10K library - cell viability counter screen (AID 1224840; active = well fitted cell-killing curve with a large enough effect in the repeat runs, not every such curve was filed as active; note: nearly all actives have a fitted effect of over 40% in size)
Outline: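 PGC/ERR cells were seeded at 2,000 cells/well and left 6 hours at 37 C/5% CO2 before pin-tool addition of compounds in DMSO. After 17.5 hours at 37 C, CellTiter-Fluor was added and fluorescence read 30 minutes later.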

[6] = molecular target: Thyrotropin receptor (Homo sapiens) (UniProt P16473); test: qHTS assay to identify small molecule agonists of the thyroid stimulating hormone receptor (TSHR) signaling pathway (AID 1224843; calls by dose curve; note: nearly all actives have a fitted effect of over 45% in size)
Chain of Thyrotropin receptor (Homo sapiens) (P16473 whole entry, looked up): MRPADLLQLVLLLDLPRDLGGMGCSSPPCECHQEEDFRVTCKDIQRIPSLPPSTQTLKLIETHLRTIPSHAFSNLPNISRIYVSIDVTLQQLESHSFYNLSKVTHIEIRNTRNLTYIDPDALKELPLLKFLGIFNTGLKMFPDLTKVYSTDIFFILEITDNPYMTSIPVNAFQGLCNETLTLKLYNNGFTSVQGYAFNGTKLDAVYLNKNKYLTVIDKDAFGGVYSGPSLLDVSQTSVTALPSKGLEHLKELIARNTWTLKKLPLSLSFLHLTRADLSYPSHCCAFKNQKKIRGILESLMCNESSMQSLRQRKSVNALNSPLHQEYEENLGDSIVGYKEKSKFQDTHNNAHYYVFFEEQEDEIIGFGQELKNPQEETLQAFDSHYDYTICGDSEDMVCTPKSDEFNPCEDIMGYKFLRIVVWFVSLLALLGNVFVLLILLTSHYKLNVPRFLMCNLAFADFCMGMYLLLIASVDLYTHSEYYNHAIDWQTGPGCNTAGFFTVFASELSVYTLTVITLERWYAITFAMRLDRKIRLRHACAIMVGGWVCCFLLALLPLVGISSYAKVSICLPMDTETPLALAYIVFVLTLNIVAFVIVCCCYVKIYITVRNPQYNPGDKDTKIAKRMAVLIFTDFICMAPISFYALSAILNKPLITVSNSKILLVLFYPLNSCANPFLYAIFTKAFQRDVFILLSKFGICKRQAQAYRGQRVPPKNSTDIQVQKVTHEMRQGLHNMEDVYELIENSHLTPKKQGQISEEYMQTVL
Outline: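 Screening of the Tox21 10K collection used HEK293 cells engineered with TSHR at 800 cells per well. After a 30-min room-temperature compound exposure, HTRF cAMP reagents were added and fluorescence recorded 1 h later.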

[7] = qHTS assay to identify small molecule agonists of H2AX (AID 1224845; active = well fitted activation curve with a large enough effect in the signal ratio in the repeat runs, not every such curve was filed as active; the % refers to the signal ratio)
Outline: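 Phospho-H2AX Ser139 measured by HTRF (ex 320 nm; em 665 and 620 nm) after 24 hr antibody incubation. Compounds, 15 concentrations, 0.76% DMSO, were applied to CHO-K1 cells for 3hr at 37C before lysis.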

[8] = qHTS assay to identify small molecule agonists of the hypoxia (HIF-1) signaling pathway (AID 1224846; active = well fitted activation curve with a large enough effect in the signal ratio in the repeat runs, not every such curve was filed as active; the % refers to the signal ratio)
Outline: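 HRE-bla ME-180 cells (beta-lactamase reporter under hypoxia response element) were plated at 2,000 cells/well in medium with 0.5% dialyzed FBS, rested 5 hrs, then given compounds in DMSO for 17 hrs at 37C, 5% CO2. Reporter induction was read with CCF4-AM FRET substrate.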

[9] = qHTS RealTime-Glo MT Cell Viability Assay in HepG2 cells - 24 hour (AID 1224867); note: nearly all actives have a fitted effect of over 50% in size
Outline: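 Cells + NanoLuc/prosubstrate dispensed (600 cells/well) → 5 h at 37 C/5% CO2 → compounds in DMSO transferred → 40 h incubation at 37 C, luminescence read at 0, 8, 16, 24, 32, 40 h.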

[10] = qHTS RealTime-Glo MT Cell Viability Assay in HEK293 cells - 32 hour (AID 1224868); note: top concentration of the series differs between compounds; nearly all actives have a fitted effect of over 50% in size
Outline: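 Tox21 10K qHTS, HEK293, 600 cells/well, RealTime-Glo reagent co-dispensed with cells; 5 h preincubation, compound by pintool, 37 C, luminescence at 0–40 h.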

[11] = A CellTox Green Cytotoxicity Assay to monitor cytotoxicity in HEK293 cells - 0 hour (AID 1224869); note: nearly all actives have a fitted effect of over 50% in size
Outline: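 HEK293 cells premixed with CellTox Green dye were seeded at 600 cells/well and left 5 h at 37 C/5% CO2 before pin transfer of 23 nL compound in DMSO. Fluorescence from dye bound to dead-cell DNA was read during 40 h treatment.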

[12] = qHTS assay to identify small molecule antagonists of the estrogen related receptor signaling pathway with the pleiotropic PPARgamma coactivator (PGC) from Tox21 10K library (AID 1224841; call rule not given here; note: actives are mostly falling curves and most rising ones were filed inactive; nearly all actives have a fitted effect of over 50% in size)
Outline: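 PGC/ERR reporter cells were seeded at 2,000 cells/well and held 6 hours at 37 C/5% CO2 before pin-tool addition of compounds in DMSO. After 18 hours at 37 C, One-Glo was added and luminescence read after 30 minutes at room temperature.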

[13] = qHTS assay to identify small molecule agonists of the estrogen related receptor signaling pathway with the pleiotropic PPARgamma coactivator (PGC) from Tox21 10K library (AID 1224842); note: nearly all actives have a fitted effect of over 15% in size
Outline: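 Luminescence from One-Glo (30 min, room temperature) measured after PGC/ERR cells had 18 h at 37 C with pinned compound (23 nL in DMSO). Cells had been seeded at 2,000 per well and pre-incubated 6 h.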

[14] = qHTS assay to identify small molecule agonists of the estrogen related receptor (ERR) signaling pathway from Tox21 library (AID 1224849; calls by dose curve; note: nearly all actives have a fitted effect of over 15% in size); details: ERR reporter cell line, ONE-Glo luciferase, 18 h; at 92.4 µM (top of the series) unless noted
Outline: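 ERR reporter cell line (NTP) seeded, rested 6 h at 37 C/5% CO2, then pinned with Tox21 compounds in DMSO. After 18 h at 37 C, ONE-Glo luciferase luminescence was read following 30 min at room temperature.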

[15] = qHTS RealTime-Glo MT Cell Viability Assay in HepG2 cells - 40 hour (AID 1224870); note: nearly all actives have a fitted effect of over 50% in size
Outline: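 Real-time viability: cells seeded at 600 per well together with NanoLuc and cell-permeant prosubstrate, compounds added after 5 h incubation. Luminescence tracked at 0, 8, 16, 24, 32 and 40 h of exposure.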

[16] = qHTS assay to identify small molecule agonists of H2AX - cell viability counter screen (AID 1224847; calls by dose curve; note: top concentration of the series differs between compounds; nearly all actives have a fitted effect of over 30% in size)
Outline: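 Cytotoxicity counter screen in wild-type CHO-K1 cells: a 3 hr compound treatment at 37C across 15 concentrations, followed by CellTiter-Glo luminescence to gauge viable cells.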

[17] = qHTS assay to identify small molecule antagonists of the estrogen related receptor (ERR) signaling pathway from Tox21 library (AID 1224848); note: nearly all actives have a fitted effect of over 50% in size
Outline: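 Antagonist-mode screen of the Tox21 10K library in an NTP-provided ERR reporter cell line; 18 h compound exposure at 37 C, luminescence measured with ONE-Glo.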

[18] = qHTS assay to identify small molecule agonists of the hypoxia (HIF-1) signaling pathway - cell viability counter screen (AID 1224844; calls by dose curve; note: nearly all actives have a fitted effect of over 50% in size)
Outline: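 HRE-bla ME-180 cells in medium with 0.5% dialyzed FBS were preincubated 5 hrs at 37C, exposed to compounds for 17 hrs, then viability was read as CellTiter-Glo luminescence after 30 min at room temperature, in the reporter wells.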

[19] = molecular target: Nuclear receptor subfamily 1 group I member 3 (Homo sapiens) (UniProt Q14994); test: qHTS assay to identify small molecule agonists of the constitutive androstane receptor (CAR) signaling pathway (AID 1224839);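 note: HepG2 cells stably carrying human CAR and a CYP2B6 luciferase reporter; nearly all actives have a fitted effect of over 15% in size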
Chain of Nuclear receptor subfamily 1 group I member 3 (Homo sapiens) (Q14994 whole entry, looked up): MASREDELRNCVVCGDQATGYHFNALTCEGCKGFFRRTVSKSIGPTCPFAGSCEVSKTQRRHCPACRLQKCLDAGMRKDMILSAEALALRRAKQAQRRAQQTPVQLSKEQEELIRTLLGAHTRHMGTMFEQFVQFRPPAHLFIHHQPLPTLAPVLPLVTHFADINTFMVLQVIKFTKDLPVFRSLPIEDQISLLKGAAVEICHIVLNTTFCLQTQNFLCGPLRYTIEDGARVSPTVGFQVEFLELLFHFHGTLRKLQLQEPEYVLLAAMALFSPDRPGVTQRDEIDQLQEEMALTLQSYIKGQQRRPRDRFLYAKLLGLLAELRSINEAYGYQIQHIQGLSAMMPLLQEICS
Outline: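 Cells were plated and incubated 4 hrs, then dosed with compounds at 15 concentrations. PK11195 was added to 0.75 uM final. After 24 hrs at 37 C, luciferase luminescence was measured.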
% is set by controls: 0 for no effect and ±100 for the full control effect.

COc1ccc(-n2nc(C(F)F)cc2-c2ccc(S(C)=O)cc2)cc1 (stereo not given)
inactive: Potency [1] | Potency [2] | Potency [3] | Potency [4] | Potency [5] | Potency [6] | Potency [7] | outcome [8] | Potency [9] | Potency [10] | Potency [11]

CC[C@H]1OC(=O)[C@H](C)[C@@H](O[C@H]2C[C@@](C)(OC)[C@@H](O)[C@H](C)O2)[C@H](C)[C@@H](O[C@@H]2O[C@H](C)C[C@H](N(C)C)[C@H]2O)[C@](C)(O)C[C@@H](C)/C(=N\OCOCCOC)[C@H](C)[C@@H](O)[C@]1(C)O
inactive: Potency [2] | Potency [5] | Potency [12] | Potency [13] | Potency [6] | Potency [7] | outcome [8] | activity change, positive = activation [14] -14.4% [at 42.5 µM] | Potency [9] | Potency [11] | Potency [15]
active: Potency [1] 14.3 µM | Potency [3] 25.5 µM | Potency [4] 14.3 µM

COC(C)(C)OC
inactive: Potency [1] | Potency [2] | Potency [3] | Potency [4] | Potency [5] | Potency [12] | Potency [13] | Potency [6] | Potency [7] | outcome [8] | Potency [16] | Potency [17] | activity change, positive = activation [14] 2.58% | Potency [9] | Potency [10] | Potency [11] | Potency [15]

CC(C)(C)NCC(O)COc1cccc2c1C[C@H](O)[C@H](O)C2 (stereo not given in full)
inactive: Potency [1] | Potency [2] | Potency [3] | Potency [4] | Potency [5] | Potency [6] | Potency [7] | Potency [16] | Potency [9] | Potency [10] | Potency [11] | Potency [15]

CC(CCc1ccc(O)cc1)NCCc1ccc(O)c(O)c1 (stereo not given)
inactive: Potency [1] | Potency [2] | Potency [3] | Potency [4] | Potency [5] | Potency [12] | Potency [13] | Potency [6] | Potency [18] | outcome [8] | Potency [16] | Potency [17] | activity change, positive = activation [14] -12.3% [at 42.5 µM] | Potency [9] | Potency [10]

CCCCC(CC)COS(=O)(=O)O (stereo not given)
inactive: Potency [1] | Potency [2] | Potency [3] | Potency [4] | Potency [5] | Potency [12] | Potency [13] | Potency [6] | Potency [18] | Potency [7] | outcome [8] | Potency [16] | Potency [17] | activity change, positive = activation [14] 3.39% | Potency [11]

C1=CCC2CC=CC2C1 (stereo not given)
inactive: Potency [1] | Potency [2] | Potency [3] | Potency [4] | Potency [5] | Potency [12] | Potency [13] | Potency [6] | Potency [18] | Potency [7] | outcome [8] | Potency [16] | Potency [17] | activity change, positive = activation [14] 1.2% | Potency [9] | Potency [10] | Potency [11] | Potency [15]

CC1CCC(C(C)CS)CC1S (stereo not given)
inactive: Potency [1] | Potency [2] | Potency [3] | Potency [4] | Potency [5] | Potency [12] | Potency [16] | Potency [17] | activity change, positive = activation [14] 4.8% | Potency [11] | Potency [15]

CCCCOC(=O)CCCCC(=O)OCCCC
inactive: Potency [1] | Potency [2] | Potency [3] | Potency [4] | Potency [5] | Potency [12] | Potency [13] | Potency [18] | Potency [7] | outcome [8] | Potency [16] | Potency [17] | activity change, positive = activation [14] -0.363% | Potency [9] | Potency [10] | Potency [11] | Potency [15]

CCCCCCCCCCCCCCCC(=O)OCC
inactive: Potency [1] | Potency [2] | Potency [3] | Potency [4] | Potency [5] | Potency [6] | Potency [7] | outcome [8] | Potency [16] | Potency [10] | Potency [15]

Nc1nc(-c2ccc([N+](=O)[O-])cc2)cs1
inactive: Potency [1] | Potency [2] | Potency [3] | Potency [4] | Potency [5] | Potency [6] | Potency [18] | Potency [7] | outcome [8] | Potency [16] | Potency [9] | Potency [15]

CC(=O)OCC(C)C
inactive: Potency [1] | Potency [2] | Potency [3] | Potency [4] | Potency [19] | Potency [5] | Potency [18] | Potency [7] | outcome [8] | Potency [9] | Potency [10] | Potency [11] | Potency [15]

O=C(O)CCCc1c[nH]c2ccccc12
inactive: Potency [1] | Potency [2] | Potency [3] | Potency [4] | Potency [5] | Potency [12] | Potency [13] | Potency [18] | Potency [7] | outcome [8] | Potency [17] | activity change, positive = activation [14] 11.9% | Potency [9] | Potency [10] | Potency [15]

CCCCCCC(O)CCOC(C)=O (stereo not given)
inactive: Potency [1] | Potency [2] | Potency [3] | Potency [4] | Potency [5] | Potency [12] | Potency [13] | Potency [18] | Potency [7] | outcome [8] | Potency [16] | Potency [17] | activity change, positive = activation [14] -0.596% [at 240 µM] | Potency [9] | Potency [10]

CC(=O)c1ccc[nH]1
inactive: Potency [1] | Potency [2] | Potency [3] | Potency [4] | Potency [5] | Potency [18] | Potency [7] | outcome [8] | Potency [16] | Potency [9] | Potency [15]

NC(=O)c1ccccc1[N+](=O)[O-]
inactive: Potency [1] | Potency [2] | Potency [3] | Potency [4] | Potency [5] | Potency [6] | Potency [18] | Potency [7] | outcome [8] | Potency [16] | Potency [9] | Potency [10] | Potency [11] | Potency [15]

CCCCCCCCCCCSCC(=O)O
inactive: Potency [1] | Potency [3] | Potency [4] | Potency [19] | Potency [5] | Potency [12] | Potency [13] | Potency [6] | Potency [7] | outcome [8] | activity change, positive = activation [14] -19.7% | Potency [9] | Potency [10] | Potency [11]
